Test results as given in PubChem BioAssay (NCI).
Several values for one entry are separate records, joined by “and”; a condition that tells them apart may be missing. Equal entries are not always repeated. Compounds without any hit were thinned out: in the full panel of roughly 83,000, 20% have a hit.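 Testing used 96-well plates and a 48-hour single-concentration exposure. Example: -40 means 40% of the starting cells died.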 Activity calls are given as the source filed them. The calls were made as follows: active = growth percent below 10; inactive = the rest.

The compounds below were run on MDA-MB-468 breast (assay: NCI-60 one-dose screen, 48 h (100 = growth as untreated, 0 = no growth, -100 = all killed)). Conditions: 10 µM unless noted.

Row | SMILES | growth
1 | Cc1cc(N)c2ccccc2[n+]1CCCCCCCCCC[n+]1c(C)cc(N)c2ccccc21 | -55.7% (active)
2 | Cc1ccc(-c2csc(N)n2)cc1 | 104% (inactive)
3 | COc1ccc(NC(=O)COc2ccccc2)c(C(N)=O)c1 | 16.6% (inactive)
4 | O=C(O)c1cccc(-n2ncc(Cl)c(Cl)c2=O)c1 | 74.5% (inactive)
5 | NC(=O)C(O)(c1ccccc1)c1ccccc1 | 95.1% (inactive)
6 | CCCCCCCN(CCCCCCC)C(=N)c1ccc(OC)c2ccccc12 | -85% (active)
7 | O=C(N=Nc1c(O)[nH]c2ccccc12)Nc1ccccc1Cl | 11.5% (inactive)
8 | NCCNc1nc(Nc2ccc(-c3nc4ccccc4[nH]3)cc2)c2cn[nH]c2n1 | 57.2% (inactive)
9 | C=C(C)[C@@H]1CC[C@]2(C(=O)N3CCN(C)CC3)CC[C@]3(C)[C@H](CC[C@@H]4[C@@]5(C)C/C(=C/c6ccncc6)C(=O)C(C)(C)[C@@H]5CC[C@]43C)[C@@H]12 | 55.6% (inactive)
10 | Cc1nc2ccccc2c(N)c1-c1cc(C)c2c(C)nc3ccccc3c2n1 | -94.8% (active)
11 | CC1CCN(Cc2ccc(NC(=O)c3cc4ccc5cccnc5c4[nH]3)cc2)CC1 | 21% (inactive)
12 | Cc1ccc(C(=O)Nc2ccccc2C(=O)N/N=C(\c2ccccc2)c2ccccn2)cc1 | -1.12% (active)
13 | CC1=C(C)C(=O)C(Nc2cccc(C(=O)OC(C)(C)C)c2)=C(Cl)C1=O | -23.6% (active)
14 | Cc1[nH]nc2ccc(-c3nc4cnc(N5CCN(C)CC5)cn4c3Nc3ccc(F)cc3Br)cc12 | 56.2% (inactive)
15 | Cn1cc(-c2cnn3c(N)c(Br)c([C@@H]4CCCNC4)nc23)cn1 | 67.5% (inactive)
16 | O=C(CCCCCCN1CC(=O)N2[C@H](c3ccc(Cl)cc3)c3[nH]c4ccccc4c3C[C@@H]2C1=O)NO | 36.5% (inactive)
17 | O=C1c2cccnc2C(=O)c2c1c(C(=O)OCCCN1CCCCC1)c1ccccn21 | 31.6% (inactive)
18 | CCNC(=O)N1CCc2c(Br)c3c(c(OC)c2C1Cc1ccc(OC)cc1)OCO3 (stereo not given) | 19.2% (inactive)
19 | COc1ccc2sc3cccc(NCCN(C)C)c3c(=O)c2c1 | 52.3% (inactive) and -82% (active)
20 | COc1ccc(/C=N/NC(=O)CSc2nc(-c3cnccn3)cc(-c3cccs3)c2C#N)cc1OC | 65.3% (inactive)

Row | SMILES | growth
21 | COc1ccc(-c2nc(-c3nc4cc(Cl)c(F)cc4[nH]3)c3ccccn23)cc1 | 54.6% (inactive)
22 | COc1cc(/C=C2\CCC/C(=C\c3ccc(OCC4CO4)c(OC)c3)C2=O)ccc1OCC1CO1 (stereo not given) | 20.1% (inactive)
23 | Nc1cc2ccncc2c2ccccc12 | 71.7% (inactive)
24 | CCCCCCCCCCCCc1ccc([N+](CC)(CC)CC)cc1 | -5.49% (active)
25 | COc1cc2nc(N3CCN(C(=O)C4COc5ccccc5O4)CC3)nc(N)c2cc1OC (stereo not given) | 78.2% (inactive) and 104% (inactive)
26 | NC(=O)Nc1ccc2ncnc(Nc3cccc(O)c3)c2c1 | 67.9% (inactive)
27 | O=C1N=c2ccccc2=C1c1sc(=S)n(C2CC(=O)N(c3ccc(Cl)cc3)C2=O)c1O (stereo not given) | 95.2% (inactive)
28 | COc1cccc(C(=O)Cn2cc(/C=C(\C#N)S(=O)(=O)c3ccccc3)c3ccccc32)c1 | 104% (inactive)
29 | NC(=O)c1c(NC(=O)c2ccccc2C(F)(F)F)sc2c1CCC(=O)C2 | 14.9% (inactive)
30 | CCN(CC)CCOc1ccccc1C | 118% (inactive)
31 | CCCCCCCCCCCC(=O)OC(C)C(=O)NCCCC (stereo not given) | 105% (inactive)
32 | c1ccc(-c2c(-c3ccccc3)[n+](Cc3ccc4ccccc4c3)cn2Cc2ccc3ccccc3c2)cc1 | -85% (active)
33 | C/C(=N\NC(=O)C(C)SC(C)C(=O)N/N=C(\C)c1cccnc1)c1cccnc1 (stereo not given) | 103% (inactive)
34 | CCN(C)S(=O)(=O)Nc1cccc(Nc2ncnc3cc(NC(=O)CCl)ccc23)c1Cl | 9.82% (active)
35 | ClC1c2ccccc2CCc2ccccc21 | 111% (inactive)
36 | O=c1oc2ccc(-c3ccc(F)cc3F)cc2c(=O)n1-c1cccc(C(F)(F)F)c1 | -12.8% (active) and -5.33% (active)
37 | COc1ccc(-c2nnc(SCC(=O)Nc3ccc(C(=O)/C=C/c4ccc(Cl)cc4)cc3)n2-c2ccccc2)cc1 | 97.9% (inactive)
38 | NC(=O)SCC(=O)NNc1ccccc1 | 92.9% (inactive)
39 | CCCC/C(=N\N=C(N)N)c1ccc(F)cc1 | -12.3% (active)
40 | O=C(NNc1nc2cc(F)ccc2n2c(CN3CC4(COC4)C3)ccc12)c1cnccn1 | -16.1% (active)
